# This is a sample that favours compounds with a hit; in the whole collection about 17% have one here.
# HepG2 tox: counter-screen for TGF-b inhibitors: cytotoxicity in HepG2 cells; HepG2 CAGA-GFP viability, ATP luminescence, 18 h; Potency, µM (series often up to 46.1 µM), for the others: at the top dose activity change, negative = cytotoxicity, hits mostly cytotoxic; 410,000 tested, 0.76% active; AID 588856
#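 CellTiter-Glo luminescence gave cytotoxicity after 18 hours at 37 degrees C. The cells were HepG2 CAGA-GFP in 1% FBS DMEM, stimulated with 500 pg/mL TGF-beta after compound addition. %Activity was normalised to no-cell wells (complete cell-killing) and DMSO (no toxicity), and curves were fitted and classified.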
# ATXN2 expr inh: inhibitors of ATXN2 expression. HEK-293 ATXN2-luciferase reporter, luminescence, 24 h. Potency, µM (titrated, usually from 57 µM), inactives show at the highest dose activity change, negative = inhibition, most hits filed as inhibitors. 360,000 tested, 0.72% active. AID 1745845; also: % is scaled to controls: 0 for no effect and ±100 for the full control effect; nearly all actives have a fitted effect of over 55% in size
#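 qHTS (up to 57 uM final) was run with 24 h compound exposure of reporter cells at 37 °C. Each well was multiplexed: SteadyGlo luminescence measured ATXN2-luciferase expression after a fluorogenic Gly-Phe-AFC viability readout (25 uM final).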
# DT40 TDP1 no CPT: qHTS for Inhibitors of human tyrosyl-DNA phosphodiesterase 1 (TDP1): qHTS in cells in absence of CPT; DT40 Tdp1-/- hTDP1 cells, no CPT, ATP luminescence, 48 h; Potency, µM (series often up to 46.2 µM), for the others: at the highest dose activity change, negative = growth inhibition, usual class: inhibitors; 420,000 tested, 15% active; also: % is scaled to controls: 0 for no effect and ±100 for the full control effect; nearly all actives have a fitted effect of over 55% in size
#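 Camptothecin absent (DMSO only). Human TDP1-complemented DT40 knockout cells, 400 cells/well, 37 °C for minimum 48 hr; ATP measured via CellTiter-Glo, 30 min dark incubation, luminescence.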
# TGFb SMAD3 inh: blocks TGF-b signaling | HepG2 CAGA-GFP TGF-b/SMAD3 reporter, GFP fluorescence, 18 h; TGF-beta stimulated, 500 pg/mL final | Potency, µM (highest dose often 46.1 µM), inactives show top-dose activity, negative = inhibition, usual class: inhibitors | 410,000 tested, 1.2% active; also: % is scaled to controls: 0 for no effect and ±100 for the full control effect; nearly all actives have a fitted effect of over 65% in size
#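 Inhibition was scored as loss of TGF-beta-induced (500 pg/mL final, 18 hours, 37 degrees C) GFP in HEPG2 cells carrying a CAGA-GFP reporter, in DMEM with 1% FBS. Well GFP was summed per cell; Activity was normalised to unstimulated and stimulated DMSO wells, then concentration-response fitting.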
# ATXN viability: reduces viability in counter-screen for ATXN expression inhibitors | S2 cells (HEK-293 line with an ATXN2-luciferase reporter) viability, CellTiter-Fluor protease fluorescence, 24 h | Potency, µM (doses to about 56.7 µM), hits mostly cytotoxic | 400,000 tested, 0.49% active | AID 651635; also: nearly all actives have a fitted effect of over 40% in size
# DT40 TDP1 CPT: DT40-hTDP1 cell growth loss with CPT; chicken DT40 Tdp1-/-;hTDP1 cells + 20 nM CPT, ATP luminescence, 48 h; Potency, µM (highest dose often 46.2 µM), for the others: at the highest dose activity change, negative = growth inhibition, actives largely listed as inhibitors; 420,000 tested, 12% active; AID 686979; also: % is scaled to controls: 0 for no effect and ±100 for the full control effect; nearly all actives have a fitted effect of over 55% in size
#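 Cell growth measured by CellTiter-Glo luminescence after a minimum 48 h, 37 C compound exposure with 20 nM CPT in Tdp1-knockout DT40 cells stably expressing hTDP1, seeded 400/well; qHTS titration format.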
# Active calls of the source: *; i = inactive; u = inconclusive; x = not tested or not shown. Calls follow the shape of the dose curve; as a rule, active = well fitted curve in the direction sought with a large enough effect; inconclusive = small, poorly fitted or top-dose-only effect, or another doubt; inactive = no such curve, though single readings can be large; an effect the other way counts as inactive or inconclusive. Potency is read from the fitted curve at half-maximal effect.
SMILES,HepG2 tox,ATXN2 expr inh,DT40 TDP1 no CPT,TGFb SMAD3 inh,ATXN viability,DT40 TDP1 CPT
COCCn1c(SCc2cccc(F)c2)nc2cc(C(=O)OC)ccc2c1=O,13%,7%,u,5%,i,21µM*
O=C(CCCCCNC(=S)Nc1ccccc1)C[N+](=O)[O-],-3%,x,-22%,-5%,i,-2%
CCOc1cccc(C(=O)N(Cc2ccc(C(C)C)cc2)C2CCS(=O)(=O)C2)c1 (centres undefined),2%,5%,u,9%,u,21µM*
COc1ccc(C2NC(=O)N(C)C3=C2C(=O)N(c2ccc(F)cc2)C3)cc1 (centres undefined),-3%,-7%,-28%,1%,u,10%
CCC1Oc2ccc(C)cc2N(CC(=O)NCc2ccc(F)cc2)C1=O (centres undefined),-10%,-22%,u,-8%,i,u
COc1ccc2oc(=Nc3cccc(F)c3)c(C(N)=O)cc2c1,-16%,9%,u,-16%,u,-12%
CC(C)CN1CC[C@@]2(CCCN(C(=O)c3csnn3)C2)C1,x,x,u,x,x,-24%
CCc1ccc(C(C(=O)NC(C)(C)CC)N(Cc2ccco2)C(=O)Cn2nnc3ccccc32)cc1 (centres undefined),-18%,-7%,u,-18%,i,18µM*
CSc1ccc(Cl)c(C(=O)Nc2cc(S(=O)(=O)N3CCOCC3)ccc2N2CCOCC2)c1,-1%,-27%,u,3%,i,-27%
CC(C)CCNC(=O)CN(C(=O)Cn1nnc(-c2ccccc2F)n1)c1cccc2c1CCCC2,-2%,x,-6%,-5%,x,-3%
Cc1cc(-c2ccc(C(C)C)c(S(=O)(=O)Nc3cc(C)on3)c2)on1,-5%,-7%,11%,7%,i,-3%
Cc1ccc(NC(=O)CCCN2C(=O)C(c3ccccc3)Oc3cccnc32)c(C)c1 (centres undefined),-2%,x,-26%,1%,u,u
CCNC(=O)C1CCCN(C(=O)c2cnc3ccccc3n2)CC1 (centres undefined),-2%,7%,-7%,9%,i,12%
Cc1ccc(Cl)cc1NC(=S)N/N=C/c1cccc2ccccc12,11%,10%,4.6µM*,-4%,u,2.9µM*
Cc1ccc(C)c(CC(=O)N2CCCC(c3cc(C(=O)Nc4ccc5c(c4)OCO5)no3)C2)c1 (centres undefined),-8%,u,16µM*,-16%,u,15µM*
COc1ccc(C(=O)Nc2nnc(-c3cccs3)s2)cc1,-23%,-21%,12µM*,-4%,u,10µM*
O=C(Nc1ccccc1N1CCN(C(=O)c2ccccc2)CC1)c1cc(Br)ccc1Cl,-20%,u,23µM*,9%,i,18µM*
O=C(NCCc1ccccc1)c1ccc(CSc2nc3cccnc3n2Cc2ccccc2)cc1,-28%,-7%,15µM*,u,i,u
Cc1ccc(C)c(NC(=S)/C(=C(\[O-])c2ccc(Cl)s2)[n+]2ccccc2)c1,0%,0%,-14%,0%,u,-18%
O=C(COC(=O)/C=C/c1cccc(Cl)c1Cl)Nc1ccc2[nH]c(=O)[nH]c2c1,-17%,-7%,-3%,0%,u,3%
O=c1c2ccccc2ncn1C1CCCCC1,1%,20%,0%,-3%,i,-2%
COc1cccc(N2CCN(C(=O)c3ccc4nc(N5CCCCC5)sc4c3)CC2)c1,-36%,23%,16µM*,-7%,i,u

# Source: PubChem
